# Screening data as filed in PubChem.
# PG9 binder = PG9 antibody binding by small molecule; TR-FRET gp120-PG9 antibody binding; inhibition, % at 6.7 µM; 360,000 tested, 0.43% active; AID 624416; in the data active = inhibition above about 8.5%
# HSP90 refold inh = inhibitors of HSP90 luciferase refolding in rabbit reticulocyte lysate; luciferase refolding luminescence, 3 h; inhibition, % at 5.6 µM; 290,000 tested, 0.91% active; AID 1789;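 active = inhibition above the screen-wide mean plus 3 SD, computed separately per campaign, cut at about 16% in these data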;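 note: inhibitors lower the luminescence because luciferase stays unfolded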
# AI-2 QS modul = Vibrio harveyi AI-2 quorum sensing modulation; Vibrio harveyi JMH597 AI-2 luminescence/OD600 ratio, 9 h; active compounds read low; strain lacks LuxN and CqsS sensors; 0 = neutral-control median; activity change, % at 7.5 µM; 300,000 tested, 0.4% active; AID 2094; in the data active = activity change below about -75%, passing the limit was not always enough;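 note: luminescence divided by OD600 gain over 9 h not by final OD600 alone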
# GAA850 FXN act = activators of GAA850 frataxin (FXN) promoter; HEK293 lucGAA850 FXN promoter luciferase reporter, 24 h; percent of 10 µM SAHA response; activation, % at 6 µM; 360,000 tested, 0.56% active;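 active = activation above the average of all compounds screened plus 3 SD, cutoff fixed separately per campaign, cut at about 7.5% in these data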
# SMARCA2 activ = SMARCA2 function activation, primary screen; activation, % at 9.1 µM; 370,000 tested, 1% active; AID 652017; MG213 cells, MMTV-luciferase reporter, dexamethasone, overnight; in the data active = activation above about 7.8%
# HSF1 inh = HSF1 inhibition | NIH3T3-HGL HSE-luciferase, MG132-induced, luminescence 8 h; active compounds read low | activity change, negative = inhibition, % at 7.5 µM (by protocol) | 300,000 tested, 0.77% active;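 active = more than half of replicate wells show activity change below -50%, luminescence cut by over half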;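 note: luciferase reports HSF-1 transcriptional activity via heat shock element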
# PG9 bind confirm = PG9 antibody binding, confirmed. shares compounds with PG9 binder. TR-FRET PG9 antibody binding, biochemical. inhibition, % at 6.7 µM. 1,500 tested, 90% active; in the data active = inhibition above about 9%
# PGV04 Ab binding = binds control antibody PGV04 in PG9 binder counter-screen; shares compounds with PG9 binder; TR-FRET PGV04 antibody-gp120 binding, biochemical; inhibition, % at 6.7 µM; 1,500 tested, 95% active; in the data active = inhibition above about 9.5%
# PG9 binder DR = small molecules binding HIV-1 gp120 antibody PG9; shares compounds with PG9 binder; IC50, µM; TR-FRET PG9 antibody-gp120 binding inhibition; AID 651848; 95 tested, under 10 active; in the data active = IC50 below about 10 µM
# PGV04 binding DR = counter-screen for PG9 binders: binding to control antibody PGV04. shares compounds with PG9 binder. TR-FRET binding to control antibody PGV04. IC50, µM. 95 tested, 20% active. AID 651937
# PG126 binding DR = PG126 binding, dose response counter-screen; IC50, µM; TR-FRET binding to antibody PG126, counterscreen; shares compounds with PG9 binder; 95 tested, 20% active
# Hits are given with their value; i = inactive; nt = no result given. Most compounds without a hit are left out; they make up all but 3.4% or so of the library. Cut-off read from the data, not from the text of the source, unless noted: active = IC50 below about 9 µM; inactive = the rest.
SMILES,PG9 binder,HSP90 refold inh,AI-2 QS modul,GAA850 FXN act,SMARCA2 activ,HSF1 inh,PG9 bind confirm,PGV04 Ab binding,others
CCCC(=O)OC[C@H]1CN([C@H](C)c2ccccc2)S(=O)(=O)c2c(F)cccc2O1,i,nt,nt,nt,i,nt,nt,nt,
CCCc1c(C(=O)N/N=C(\CC)c2ccccc2)nnn1-c1nonc1N,i,nt,nt,i,i,nt,nt,nt,
COc1ccc(S(=O)(=O)N2Cc3ccccc3CC2C(=O)Nc2nccs2)cc1OC (configuration not stated),i,i,i,i,i,i,nt,nt,
COc1cccc2cc(C(=O)C3=C(O)C(=O)N(CCN4CCOCC4)C3c3cccc(Cl)c3)oc12 (configuration not stated),18,i,i,i,i,i,27,38,
Cc1ccccc1OCCC(=O)Nc1ccc2c(C)cc(=O)oc2c1,10,i,i,i,i,i,15,38,
COc1cccc(CNC(=O)COC(=O)/C(C#N)=C/c2ccc(N(C)C)cc2)c1,21,nt,nt,i,i,nt,36,51,
Cc1ccc(C(=O)C2=C(O)C(=O)N(Cc3cccnc3)C2c2ccc(Br)cc2)o1 (configuration not stated),18.0,i,i,i,i,i,29.4,37.6,
O=C(NCc1ccccc1)C1c2ccccc2OCC(=O)N1Cc1cccnc1 (configuration not stated),i,nt,nt,nt,i,nt,nt,nt,
O=C(CCCn1c(=O)c2cccn2c2cccnc21)NCc1cccc(Br)c1,22.6,i,i,i,i,i,31.2,41.0,
Cn1c(COc2ccccc2)nnc1SCC(=O)Nc1ccccc1-c1ccccc1,nt,nt,nt,nt,i,nt,nt,nt,
COC(=O)c1sc(NC(=S)NC(=O)c2ccccc2F)nc1C,i,i,i,i,i,i,nt,nt,
Cc1ccc(-c2cc(C(=O)NCC3CCCO3)no2)cc1 (configuration not stated),i,i,i,i,i,i,nt,nt,
CCCOc1cccc(C2C(C(=O)c3cc4ccccc4o3)=C(O)C(=O)N2c2cc(C)on2)c1 (configuration not stated),18,i,i,i,i,i,24,38,
CC(=O)c1sc(Nc2ccccn2)nc1C,30,i,i,i,i,i,38,51,
S=c1[nH]nc(-c2n[nH]c3c2CCC3)n1N=Cc1c[nH]c2ccccc12,nt,nt,nt,nt,i,nt,nt,nt,
COc1cccc(C2C(C(=O)c3ccc(C)o3)=C(O)C(=O)N2CCN2CCOCC2)c1 (configuration not stated),9.0,i,i,i,i,i,21,25,
C=CCn1c(C)c(C(=O)OCC)c2cc(O)c3ccccc3c21,11,i,i,i,i,i,i,i,PG9 binder DR=i;PGV04 binding DR=i;PG126 binding DR=i
CC(C)[C@H](NC(=O)[C@@H]1Cc2ccccc2CN1)C(=O)Nc1ccc2c(c1)OCCO2,i,i,i,i,i,i,nt,nt,
COCc1[nH]nc2c1C(c1ccc(F)cc1)NC2=O (configuration not stated),i,nt,nt,nt,i,nt,nt,nt,
O=C(Nc1nnc(SCc2ccccc2)s1)c1cc2c(s1)CCCC2,9.7,i,i,i,i,i,21,17,PG9 binder DR=i;PGV04 binding DR=i;PG126 binding DR=i
COc1ccc(-c2oc3ccc(N4CCOCC4)cc3c2/C=C/c2ccc(OC)c(OC)c2)cc1,10,i,i,i,i,i,15,28,
Fc1ccc(/C=N/Nc2ncnc3nc[nH]c23)cc1F,i,i,i,i,i,i,nt,nt,
CC(OC(=O)/C=C/c1ccc2ccccc2n1)C(=O)NCc1ccccc1 (configuration not stated),15,nt,i,i,i,i,11,13,
COc1ccc(C=O)cc1Cn1c(=O)n(CCC(=O)NCc2ccco2)c(=O)c2sccc21,14.1,i,i,i,i,i,i,17.2,
CCCCOc1ccc(-c2c(C(=O)Nc3ccccc3)c(C)[nH]c(=S)c2C#N)cc1,60.3,i,i,i,i,i,i,i,
SMILES,PG9 binder,HSP90 refold inh,AI-2 QS modul,GAA850 FXN act,SMARCA2 activ,HSF1 inh,PG9 bind confirm,PGV04 Ab binding,others
Cc1ccc(-n2nnc(-c3cc4ccccc4n3C)n2)cc1,i,i,i,i,i,i,nt,nt,
COc1ccc(-c2csc(-n3ncc(C(=O)O)c3C(F)(F)F)n2)cc1,16.2,i,i,i,i,i,21.8,36.1,
COC(=O)C(=O)Nc1nnc(COc2ccccc2)s1,i,i,i,i,i,i,nt,nt,
O=C(C1=C(O)C(=O)N(CCCn2ccnc2)C1c1cccc(Br)c1)c1ccco1 (configuration not stated),14,i,i,i,i,i,15,15,
COC(=O)N/N=C/c1ccc([N+](=O)[O-])s1,i,i,i,i,i,i,nt,nt,
CCCCn1c(SCC(=O)c2ccc(OCC)cc2)nc2cc(S(N)(=O)=O)ccc21,19,i,i,i,i,i,22,35,
O=C(NCc1cccnc1)c1ccccc1NS(=O)(=O)c1ccccc1,10.8,i,i,i,i,i,9.5,19.3,
Cc1nn2c(N)c(C#N)cnc2c1-c1ccc(Cl)cc1,i,i,i,i,i,i,nt,nt,
Cc1ccc(C)c(Cn2c(=O)n(CCC(=O)NCc3ccco3)c(=O)c3sccc32)c1,11.7,i,i,i,i,i,13.2,17.6,
COC(=O)[C@]12C[C@H](CC(=O)NCC34CC5CC(CC(C5)C3)C4)C(=O)N(Cc3ccccc3)C1=C[C@H](C1CCCC1)O[C@@H]2C,i,nt,nt,nt,i,nt,nt,nt,
Cc1cc(C)nc(NS(=O)(=O)c2ccc(NC(=O)CSc3nc(-c4ccccc4)c(C#N)c(=O)[nH]3)cc2)n1,35.6,i,i,i,i,i,44.0,57.9,
Cc1ccc(NC(=O)C2CCN(c3nnc(-n4cccc4)s3)CC2)c(C)c1,nt,nt,nt,nt,i,nt,nt,nt,
Cc1ccc(NC(=O)Cn2cc(S(=O)(=O)c3ccc(C)cc3)c(=O)c3cc(F)ccc32)cc1,13,i,i,i,i,i,36,62,
COc1ccc(C2C(C(=O)c3ccc(C)o3)=C(O)C(=O)N2Cc2cccnc2)cc1 (configuration not stated),13.2,i,i,i,i,i,22.5,28.8,
N#Cc1c(N)c(C#N)c(-c2ccc3c(c2)OCO3)c2c1CCCC2,11,nt,i,i,i,i,10,23,
C=CCO[C@H]1CN(C(=O)OC)[C@@H]2C[C@H]1Oc1ccccc12,i,nt,nt,nt,i,nt,nt,nt,
Cc1nc(NC(=O)C2CC2)sc1C(=O)Nc1ccc(Br)cc1,14,i,i,i,i,i,14,15,
